Reference: the supplement of paper PMC10849652
Of roughly 8,800 targets only a part is listed; those with a hit were picked by preference. About 0.5% of all pairs of compound and target were hits.

Legend:
Assay in all cases: log2 fold change, soluble protein after heating vs DMSO (PISA); higher = thermal stabilisation; K562 lysate, 10 uM; active = over 0.2 and 3.5 SD of the protein, either way, in both replicates (recomputed)
[1] = compound: NCC(=O)Nc1ccc(-n2nc(C(F)(F)F)cc2-c2ccc3c(ccc4ccccc43)c2)cc1
Outline: (§1)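 Following dounce homogenisation of K562 pellets in PBS pH 7.4 with 1 mM MgCl2, crude extract at 1 mg/mL protein was incubated for 30 min with 10 μM compound. Aliquots were then heated for 3 min over 48°C-58°C and pooled, NP-40 was added to 0.5% at 4°C, and soluble protein was recovered as the supernatant at 21,000xg for 90 min. Channel-sum-equalised TMTpro 16plex LC-MS/MS quantified this protein. Each value, from duplicates, is a log-two fold change in thermal stability relative to solvent controls.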

[2] = compound: O=C(CCCCCCC(=O)Nc1ccccc1)NO [vorinostat]
Outline: as §1

[3] = compound: O=C(O)c1ccc2c(c1)nc(Nc1cccc(Cl)c1)c1ccncc12 [silmitasertib]
Outline: as §1

[4] = compound: O=C1NC(=O)C(c2cnc3ccccn23)=C1c1cn2c3c(cc(F)cc13)CN(C(=O)N1CCCCC1)CC2
Outline: as §1

[5] = compound: c1cn2cc(-c3ccc4cn[nH]c4c3)nc(Nc3ccc(N4CCOCC4)cc3)c2n1 [entospletinib]
Outline: as §1

Measured: log2 fold change

SMTN isoform 6 (UniProt P53814)
inactive: [1] -0.021 | [2] -0.088 | [3] -0.007 | [4] -0.034 | [5] 0.013

SMG1 (UniProt Q96Q15)
active: [2] -0.348
inactive: [1] 0.005 | [3] 0.011 | [4] -0.006 | [5] -0.007

SULT1A1 (UniProt P50225)
Chain of UniProt P50225 (P50225 whole entry, looked up): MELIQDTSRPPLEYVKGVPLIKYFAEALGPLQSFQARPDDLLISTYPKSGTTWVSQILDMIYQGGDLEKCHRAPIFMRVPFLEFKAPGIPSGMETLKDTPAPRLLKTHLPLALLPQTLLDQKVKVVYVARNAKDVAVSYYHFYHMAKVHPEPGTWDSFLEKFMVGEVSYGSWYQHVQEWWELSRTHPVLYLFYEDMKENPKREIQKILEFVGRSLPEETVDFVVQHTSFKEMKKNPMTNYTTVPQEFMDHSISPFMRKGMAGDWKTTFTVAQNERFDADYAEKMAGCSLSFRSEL
active: [2] -0.273
inactive: [1] 0.077 | [3] 0.036 | [4] -0.021 | [5] 0.071

TAPT1 (UniProt Q6NXT6)
inactive: [1] 0.023 | [2] 0.09 | [3] 0.007 | [4] 0.023 | [5] 0.001

STK4 (UniProt Q13043)
Chain of UniProt Q13043 (Q13043 whole entry, looked up): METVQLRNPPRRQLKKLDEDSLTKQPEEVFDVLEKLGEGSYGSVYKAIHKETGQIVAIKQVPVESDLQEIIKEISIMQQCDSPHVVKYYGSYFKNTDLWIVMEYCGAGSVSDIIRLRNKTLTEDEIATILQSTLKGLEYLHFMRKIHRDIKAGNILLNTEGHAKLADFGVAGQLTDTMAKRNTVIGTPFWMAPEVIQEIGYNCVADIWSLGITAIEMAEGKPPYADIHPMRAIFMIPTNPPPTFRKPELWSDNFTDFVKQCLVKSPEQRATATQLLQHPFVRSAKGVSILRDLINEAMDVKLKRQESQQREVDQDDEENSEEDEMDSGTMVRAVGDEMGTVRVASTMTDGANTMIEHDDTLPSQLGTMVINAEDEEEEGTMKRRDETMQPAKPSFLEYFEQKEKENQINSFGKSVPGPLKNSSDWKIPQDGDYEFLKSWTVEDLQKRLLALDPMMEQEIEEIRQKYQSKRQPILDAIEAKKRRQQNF
inactive: [1] 0.054 | [2] -0.134 | [3] 0.024 | [4] 0.041 | [5] 0.047

SRSF2 (UniProt Q01130)
inactive: [1] 0.023 | [2] 0.087 | [3] -0.017 | [4] -0.043 | [5] -0.055

SSNA1 (UniProt O43805)
Chain of UniProt O43805 (O43805 whole entry, looked up): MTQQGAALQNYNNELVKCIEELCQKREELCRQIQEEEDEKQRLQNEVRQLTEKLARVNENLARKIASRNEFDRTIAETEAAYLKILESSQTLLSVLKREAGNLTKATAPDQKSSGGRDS
inactive: [1] -0.036 | [3] 0 | [4] -0.023 | [5] -0.065
active: [2] -0.34

SFR1 isoform 2 (UniProt Q86XK3)
inactive: [1] 0.092 | [2] -0.074 | [3] 0.023 | [4] -0.026 | [5] -0.043

SSB (UniProt P05455)
inactive: [1] 0.027 | [2] 0.081 | [3] 0.01 | [4] 0.032 | [5] 0.005

TADA3 (UniProt O75528)
inactive: [1] 0.018 | [3] -0.021 | [4] 0.034 | [5] 0.009
active: [2] -0.289

SPATA5 (UniProt Q8NB90)
inactive: [1] 0.005 | [2] -0.247 | [3] 0.048 | [4] -0.011 | [5] 0.013

SLC7A5 (UniProt Q01650)
inactive: [1] 0.034 | [2] 0.109 | [3] -0.04 | [4] 0.013 | [5] 0.03

STIM1 (UniProt Q13586)
inactive: [1] 0.026 | [2] 0.126 | [3] -0.01 | [4] 0.018 | [5] -0.025

STN1 (UniProt Q9H668)
inactive: [1] -0.03 | [2] -0.2 | [3] -0.111 | [4] 0.126 | [5] 0.049

SRPK1 (UniProt Q96SB4)
Chain of UniProt Q96SB4 (Q96SB4 whole entry, looked up): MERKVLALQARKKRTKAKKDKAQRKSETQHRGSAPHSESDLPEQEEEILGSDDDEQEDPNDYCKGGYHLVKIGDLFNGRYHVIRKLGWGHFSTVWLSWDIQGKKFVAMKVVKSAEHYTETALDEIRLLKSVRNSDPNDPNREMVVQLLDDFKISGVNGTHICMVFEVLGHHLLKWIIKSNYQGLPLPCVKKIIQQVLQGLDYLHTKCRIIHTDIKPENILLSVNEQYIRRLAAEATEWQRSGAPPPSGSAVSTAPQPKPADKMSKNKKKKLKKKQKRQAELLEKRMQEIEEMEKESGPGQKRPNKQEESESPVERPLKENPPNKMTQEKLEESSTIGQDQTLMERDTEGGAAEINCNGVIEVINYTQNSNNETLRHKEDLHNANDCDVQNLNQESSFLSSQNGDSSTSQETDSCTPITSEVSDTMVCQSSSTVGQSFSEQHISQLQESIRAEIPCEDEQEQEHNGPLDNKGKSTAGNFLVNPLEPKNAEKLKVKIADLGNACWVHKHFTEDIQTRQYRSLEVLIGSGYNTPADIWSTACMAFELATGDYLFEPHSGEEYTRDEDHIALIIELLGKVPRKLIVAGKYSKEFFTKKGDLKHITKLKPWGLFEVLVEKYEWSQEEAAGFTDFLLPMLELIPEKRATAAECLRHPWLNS
inactive: [1] -0.043 | [2] -0.172 | [3] 0.119 | [4] 0 | [5] 0.012

SYNRG (UniProt Q9UMZ2)
Chain of UniProt Q9UMZ2 (Q9UMZ2 whole entry, looked up): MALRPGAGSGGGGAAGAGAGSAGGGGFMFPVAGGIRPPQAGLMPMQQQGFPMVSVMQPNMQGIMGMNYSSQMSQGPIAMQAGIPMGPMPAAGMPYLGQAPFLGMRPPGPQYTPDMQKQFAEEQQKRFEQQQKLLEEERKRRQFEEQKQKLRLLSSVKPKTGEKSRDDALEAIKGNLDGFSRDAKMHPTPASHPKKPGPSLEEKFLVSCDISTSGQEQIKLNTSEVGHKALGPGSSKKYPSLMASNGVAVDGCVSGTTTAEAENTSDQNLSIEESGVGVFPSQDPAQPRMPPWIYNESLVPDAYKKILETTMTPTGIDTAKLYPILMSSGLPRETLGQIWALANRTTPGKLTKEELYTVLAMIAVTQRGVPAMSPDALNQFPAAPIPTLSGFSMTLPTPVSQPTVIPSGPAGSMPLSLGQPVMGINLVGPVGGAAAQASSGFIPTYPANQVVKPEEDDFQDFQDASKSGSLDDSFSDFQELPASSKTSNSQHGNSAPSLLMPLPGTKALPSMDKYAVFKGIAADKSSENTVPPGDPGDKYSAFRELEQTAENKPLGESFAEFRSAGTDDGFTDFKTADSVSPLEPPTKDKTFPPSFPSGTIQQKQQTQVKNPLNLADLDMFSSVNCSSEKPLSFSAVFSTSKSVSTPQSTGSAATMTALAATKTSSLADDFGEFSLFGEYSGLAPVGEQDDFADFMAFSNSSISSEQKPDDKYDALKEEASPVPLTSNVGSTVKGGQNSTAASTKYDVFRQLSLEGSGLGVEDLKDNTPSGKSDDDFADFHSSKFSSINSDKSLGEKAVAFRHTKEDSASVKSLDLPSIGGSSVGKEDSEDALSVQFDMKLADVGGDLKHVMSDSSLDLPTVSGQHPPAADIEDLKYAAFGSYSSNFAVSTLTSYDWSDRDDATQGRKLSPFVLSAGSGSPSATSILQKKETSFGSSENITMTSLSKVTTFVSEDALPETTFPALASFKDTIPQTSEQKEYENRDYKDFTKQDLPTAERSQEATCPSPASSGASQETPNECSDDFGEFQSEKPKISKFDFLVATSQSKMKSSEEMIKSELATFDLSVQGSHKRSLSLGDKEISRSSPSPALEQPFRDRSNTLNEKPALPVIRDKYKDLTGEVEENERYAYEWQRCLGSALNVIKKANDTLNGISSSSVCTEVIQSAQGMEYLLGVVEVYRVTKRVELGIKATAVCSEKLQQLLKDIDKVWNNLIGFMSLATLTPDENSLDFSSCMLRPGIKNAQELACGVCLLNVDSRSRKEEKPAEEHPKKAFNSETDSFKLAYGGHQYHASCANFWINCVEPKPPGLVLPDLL
inactive: [1] 0.02 | [2] -0.002 | [3] -0.01 | [4] -0.002 | [5] -0.014

SND1 (UniProt Q7KZF4)
active: [2] -0.414
inactive: [1] 0.001 | [3] 0.048 | [4] 0.013 | [5] 0.013

SRP54 (UniProt P61011)
active: [2] -0.241
inactive: [1] 0.003 | [3] 0.008 | [4] 0.021 | [5] -0.004

STK38 (UniProt Q15208)
inactive: [1] 0.021 | [3] 0.16 | [4] -0.029 | [5] 0
active: [2] -0.424

STK36 (UniProt Q9NRP7)
inactive: [1] 0.283 | [2] 0.143 | [3] -0.032 | [4] 0.101 | [5] -0.031

SRSF7 (UniProt Q16629)
inactive: [1] 0.02 | [2] 0.134 | [3] -0.052 | [4] -0.014 | [5] -0.013

SLC25A44 (UniProt Q96H78)
inactive: [1] 0.13 | [2] 0.025 | [3] -0.02 | [4] -0.056 | [5] -0.026

SLC25A36 (UniProt Q96CQ1)
inactive: [1] -0.172 | [2] -0.071 | [3] 0.001 | [4] 0.033 | [5] 0.013

SLC26A6 (UniProt Q9BXS9)
inactive: [1] 0.012 | [2] 0.048 | [3] 0.03 | [4] 0.021 | [5] -0.111

SORBS3 (UniProt O60504)
active: [2] -0.561
inactive: [1] -0.122 | [3] 0.057 | [4] 0.031 | [5] 0.01

SMARCA4 (UniProt P51532)
active: [2] -0.246
inactive: [1] 0.015 | [3] 0.021 | [4] -0.028 | [5] -0.008

SRRT (UniProt Q9BXP5)
Chain of UniProt Q9BXP5 (Q9BXP5 whole entry, looked up): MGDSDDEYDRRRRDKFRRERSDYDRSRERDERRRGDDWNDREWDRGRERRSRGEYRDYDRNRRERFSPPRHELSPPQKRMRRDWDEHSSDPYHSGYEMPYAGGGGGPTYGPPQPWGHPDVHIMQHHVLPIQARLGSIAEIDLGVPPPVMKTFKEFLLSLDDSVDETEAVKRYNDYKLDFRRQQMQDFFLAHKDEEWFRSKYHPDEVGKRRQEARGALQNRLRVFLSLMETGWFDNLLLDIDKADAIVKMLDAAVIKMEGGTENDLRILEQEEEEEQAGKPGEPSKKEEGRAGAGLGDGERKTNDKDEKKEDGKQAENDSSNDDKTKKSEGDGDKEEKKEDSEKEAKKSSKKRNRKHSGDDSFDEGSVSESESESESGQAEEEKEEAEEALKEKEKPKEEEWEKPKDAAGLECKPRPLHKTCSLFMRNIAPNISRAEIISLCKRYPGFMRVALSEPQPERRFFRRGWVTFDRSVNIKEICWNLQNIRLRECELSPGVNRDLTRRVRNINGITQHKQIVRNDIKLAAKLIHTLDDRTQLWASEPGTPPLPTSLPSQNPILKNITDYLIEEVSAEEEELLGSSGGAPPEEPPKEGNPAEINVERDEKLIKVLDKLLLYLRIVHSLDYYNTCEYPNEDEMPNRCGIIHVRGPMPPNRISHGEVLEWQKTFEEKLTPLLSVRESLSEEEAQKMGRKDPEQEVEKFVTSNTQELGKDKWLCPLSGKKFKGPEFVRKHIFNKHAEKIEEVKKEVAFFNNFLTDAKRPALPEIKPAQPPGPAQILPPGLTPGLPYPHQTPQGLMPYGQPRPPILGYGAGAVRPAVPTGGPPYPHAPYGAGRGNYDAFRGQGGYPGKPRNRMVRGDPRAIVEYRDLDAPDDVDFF
active: [2] -0.373
inactive: [1] -0.036 | [3] 0.044 | [4] -0.008 | [5] 0.032

SNX6, A0A0A0MRI2
inactive: [1] -0.005 | [3] 0.018 | [4] 0.015 | [5] 0.003
active: [2] -0.325

STUB1 (UniProt Q9UNE7)
Chain of UniProt Q9UNE7 (Q9UNE7 whole entry, looked up): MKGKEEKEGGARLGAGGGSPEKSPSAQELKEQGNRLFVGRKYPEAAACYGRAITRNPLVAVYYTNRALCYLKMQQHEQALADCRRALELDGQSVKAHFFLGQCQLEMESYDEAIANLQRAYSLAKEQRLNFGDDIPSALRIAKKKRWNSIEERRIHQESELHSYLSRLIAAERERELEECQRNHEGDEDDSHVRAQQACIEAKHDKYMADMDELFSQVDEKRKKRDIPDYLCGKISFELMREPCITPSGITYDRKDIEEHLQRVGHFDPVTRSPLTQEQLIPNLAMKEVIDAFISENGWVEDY
active: [2] -0.33
inactive: [1] -0.012 | [3] 0.015 | [4] 0.006 | [5] 0.019

SYPL1 (UniProt Q16563)
Chain of UniProt Q16563 (Q16563 whole entry, looked up): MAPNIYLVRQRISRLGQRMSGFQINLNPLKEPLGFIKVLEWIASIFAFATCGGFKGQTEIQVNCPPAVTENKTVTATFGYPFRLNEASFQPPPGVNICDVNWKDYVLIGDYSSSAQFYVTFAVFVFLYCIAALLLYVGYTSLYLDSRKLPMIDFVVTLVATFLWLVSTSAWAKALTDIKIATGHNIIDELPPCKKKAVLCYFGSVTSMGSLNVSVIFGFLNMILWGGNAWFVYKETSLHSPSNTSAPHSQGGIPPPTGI
inactive: [1] -0.003 | [2] 0.005 | [3] -0.03 | [4] -0.02 | [5] 0.014

SMIM8 (UniProt Q96KF7)
Chain of UniProt Q96KF7 (Q96KF7 whole entry, looked up): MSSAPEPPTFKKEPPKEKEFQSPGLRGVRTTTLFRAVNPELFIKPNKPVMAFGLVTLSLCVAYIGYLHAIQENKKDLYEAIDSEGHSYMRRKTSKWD
inactive: [1] -0.007 | [2] 0.092 | [3] -0.022 | [4] -0.029 | [5] -0.046

STARD3 isoform 3 (UniProt Q14849)
Chain of UniProt Q14849 (Q14849 whole entry, looked up): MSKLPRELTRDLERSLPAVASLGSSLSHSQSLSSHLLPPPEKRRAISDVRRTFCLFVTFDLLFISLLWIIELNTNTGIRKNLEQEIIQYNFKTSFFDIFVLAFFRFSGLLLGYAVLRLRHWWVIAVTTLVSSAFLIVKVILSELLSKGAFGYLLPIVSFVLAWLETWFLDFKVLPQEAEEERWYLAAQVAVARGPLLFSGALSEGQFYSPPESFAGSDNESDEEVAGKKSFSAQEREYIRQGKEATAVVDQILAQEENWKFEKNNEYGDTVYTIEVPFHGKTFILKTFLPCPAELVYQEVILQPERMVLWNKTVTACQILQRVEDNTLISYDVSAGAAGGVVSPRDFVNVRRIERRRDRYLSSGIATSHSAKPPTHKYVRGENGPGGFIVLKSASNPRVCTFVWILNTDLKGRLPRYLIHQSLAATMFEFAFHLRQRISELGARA
inactive: [1] 0.022 | [2] 0.065 | [3] 0.047 | [4] 0.03 | [5] -0.025

SPG11 (UniProt Q96JI7)
inactive: [1] -0.001 | [3] 0.062 | [4] 0.04 | [5] -0.098
active: [2] -0.399

SLC25A38 (UniProt Q96DW6)
inactive: [1] -0.093 | [2] 0.109 | [3] 0.129 | [4] -0.019 | [5] -0.075

SHKBP1 (UniProt Q8TBC3)
inactive: [1] -0.031 | [2] -0.069 | [3] -0.06 | [4] 0.01 | [5] -0.218

SLC19A1 (UniProt P41440)
inactive: [1] 0.003 | [2] 0.01 | [3] -0.024 | [4] -0.054 | [5] -0.002

SPATA5L1 (UniProt Q9BVQ7)
active: [2] -0.408
inactive: [1] 0.029 | [3] 0.138 | [4] 0.035 | [5] -0.021

SLC38A10 (UniProt Q9HBR0)
inactive: [1] -0.034 | [2] 0.044 | [3] -0.013 | [4] 0.08 | [5] 0.024

SKA2 (UniProt Q8WVK7)
Chain of UniProt Q8WVK7 (Q8WVK7 whole entry, looked up): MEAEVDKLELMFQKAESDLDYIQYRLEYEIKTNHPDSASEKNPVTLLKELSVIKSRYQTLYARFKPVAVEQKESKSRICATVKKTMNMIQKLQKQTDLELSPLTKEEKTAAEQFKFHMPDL
active: [2] -0.364
inactive: [1] 0.086 | [3] -0.035 | [4] 0.067 | [5] -0.028

SKP2 (UniProt Q13309)
inactive: [1] -0.07 | [2] -0.203 | [3] 0.012 | [4] 0.009 | [5] -0.103

STK24 (UniProt B4DR80)
inactive: [1] 0.023 | [2] 0.029 | [3] -0.014 | [4] -0.033 | [5] 0.001

SMC2 (UniProt O95347)
active: [2] -0.308
inactive: [1] 0.014 | [3] 0.016 | [4] -0.01 | [5] 0.009

SSU72 (UniProt Q9NP77)
inactive: [1] 0.015 | [2] 0.112 | [3] -0.026 | [4] -0.021 | [5] -0.014

SLC29A2 (UniProt Q14542)
inactive: [1] -0.045 | [2] 0.139 | [3] 0.117 | [4] 0.031 | [5] -0.06

SYF2 (UniProt O95926)
inactive: [1] -0.047 | [2] 0.092 | [3] -0.059 | [4] -0.014 | [5] -0.059

SP1 (UniProt P08047)
inactive: [1] 0.001 | [3] -0.045 | [4] 0.081 | [5] -0.006
active: [2] -0.376

SQLE (UniProt Q14534)
inactive: [1] 0.01 | [2] 0.103 | [3] -0.056 | [4] -0.042 | [5] 0.029

SPATS2 (UniProt Q86XZ4)
active: [2] -0.507
inactive: [1] -0.047 | [3] 0.002 | [4] -0.049 | [5] 0.176

SMAD9 (UniProt O15198)
active: [2] -0.436
inactive: [1] 0.007 | [3] 0.023 | [4] -0.012 | [5] 0.017

SMC6 (UniProt Q96SB8)
active: [2] -0.245
inactive: [1] -0.006 | [3] -0.022 | [4] 0.019 | [5] -0.013

SNCA (UniProt P37840)
inactive: [1] 0.069 | [2] 0.161 | [3] -0.235 | [4] -0.023 | [5] -0.126

STK3 isoform 2 (UniProt Q13188)
inactive: [1] 0.034 | [2] -0.05 | [3] 0.022 | [4] 0.025 | [5] -0.003

STOML2 (UniProt Q9UJZ1)
inactive: [1] 0.03 | [2] 0.129 | [3] -0.021 | [4] 0.028 | [5] 0.011

SUZ12 (UniProt Q15022)
inactive: [1] -0.064 | [2] -0.156 | [3] 0.023 | [4] 0.021 | [5] 0.043
